Source: PubChem
Rows were chosen to be rich in hits. Some 19% of all compounds tested hit in one or more screens of this group.
VP16 counter: Gal4-VP16 reporter inhibition counter-screen | Drosophila S2 Gal4-VP16 UAS-luciferase, luminescence, 20 h | Potency, µM (series often up to 53.6 µM), actives largely listed as inhibitors | hit rate 3.5% among 310,000 | AID 2546;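 note: Gal4-VP16 expression switched on by copper sulfate through the metallothionein promoter; nearly all actives have a fitted effect of over 50% in size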
TDP1 cell CPT: DT40-hTDP1 cell growth loss with CPT | AID 686979 | chicken DT40 Tdp1-/-;hTDP1 cells + 20 nM CPT, ATP luminescence, 48 h | hit rate 12% among 420,000 | Potency, µM (series often up to 46.2 µM), usual class: inhibitors; note: nearly all actives have a fitted effect of over 55% in size
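Chicken DT40 Tdp1-/- cells stably complemented with human TDP1 were seeded at 400 cells/well in medium containing 20 nM camptothecin, exposed to pin-transferred compounds, and grown at 37 °C for at least 48 hr. Viability was read as ATP luminescence.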
RORg inh: inhibitors of mouse ROR gamma transcriptional activity. Drosophila S2 Gal4-RORgamma UAS-luciferase reporter, 20 h. P51450. hit rate 5.4% among 310,000. Potency, µM (top dose mostly 53.6 µM), usual class: inhibitors; note: nearly all actives have a fitted effect of over 60% in size
Target sequence (P51450 whole entry, looked up, the tested form may be a part): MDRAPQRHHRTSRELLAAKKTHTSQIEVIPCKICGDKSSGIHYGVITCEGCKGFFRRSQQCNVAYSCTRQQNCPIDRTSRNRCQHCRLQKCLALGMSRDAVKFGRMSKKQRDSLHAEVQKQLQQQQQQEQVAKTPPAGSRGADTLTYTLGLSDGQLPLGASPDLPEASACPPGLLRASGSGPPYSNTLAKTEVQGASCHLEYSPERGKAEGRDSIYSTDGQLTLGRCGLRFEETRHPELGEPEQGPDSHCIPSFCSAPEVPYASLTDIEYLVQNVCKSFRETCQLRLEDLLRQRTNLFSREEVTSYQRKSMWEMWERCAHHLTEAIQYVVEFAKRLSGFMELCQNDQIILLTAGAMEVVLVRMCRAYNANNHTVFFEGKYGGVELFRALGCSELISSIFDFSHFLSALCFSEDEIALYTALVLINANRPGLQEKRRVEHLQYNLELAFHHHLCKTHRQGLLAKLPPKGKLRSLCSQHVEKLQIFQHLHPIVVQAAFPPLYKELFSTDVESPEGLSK
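Stably transfected Drosophila Schneider cells are the test system, with ROR gamma fused to Gal4 and luciferase under UAS control; luminescence is read after 20 hr of 700 uM copper sulfate induction at ambient temperature.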
TDP1 inh: blocks human tyrosyl-DNA phosphodiesterase 1. recombinant TDP1, AlphaScreen DNA substrate cleavage. Potency, µM (highest dose often 130 µM), actives largely listed as inhibitors. hit rate 0.28% among 350,000. AID 485290; note: nearly all actives have a fitted effect of over 40% in size
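Recombinant human Tdp1 (E. coli-expressed, 1 nM final) preincubated with compounds 15 min at room temperature, then 5'-biotin/3'-phosphotyrosine-FITC DNA substrate (15 nM final) added for 5 min. AlphaScreen beads (10 ug/ml final) added 10 min; cleavage lowers signal.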
TDP1 cell noCPT: qHTS for Inhibitors of human tyrosyl-DNA phosphodiesterase 1 (TDP1): qHTS in cells in absence of CPT | DT40 Tdp1-/- hTDP1 cells, no CPT, ATP luminescence, 48 h | Potency, µM (doses to about 46.2 µM), most hits filed as inhibitors | hit rate 15% among 420,000 | AID 686978, 2013; note: nearly all actives have a fitted effect of over 55% in size
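Stably hTDP1-transfected Tdp1-null chicken DT40 cells were treated with library compounds minus camptothecin and grown for at least 48 hr at 37 °C, after which cellular ATP was quantified by luminescence.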
Large screens that a line does not name were inactive. Calls come from the whole dose curve; as a rule, active = well fitted curve in the direction sought with a large enough effect; inconclusive = small, poorly fitted or top-dose-only effect, or another doubt; inactive = no such curve, though single readings can be large; an effect the other way counts as inactive or inconclusive.

CC(C)c1ccccc1NC(=O)c1cccnc1	none
O=C1NC(=S)S/C1=C1\Sc2ccccc2N1CCCS(=O)(=O)O	none (no result: TDP1 inh)
CCN(CC)S(=O)(=O)c1ccc(OC)c(NC(=O)C2CC(=O)N(c3ccc(C)cc3)C2)c1 (centres undefined)	RORg inh inconclusive
Cc1ccc2c(c1)C(=O)C(=O)N2CCCOc1ccccc1	TDP1 cell CPT 1µM, TDP1 cell noCPT 2.1µM
Cc1ccc(Cc2cnc(NC(=O)/C(C#N)=C/c3ccc(-c4ccccc4[N+](=O)[O-])o3)s2)cc1	VP16 counter 4.5µM, TDP1 cell CPT inconclusive, RORg inh 2.2µM, TDP1 cell noCPT inconclusive
COc1ccc(Cc2nnc(SCC(=O)c3ccc4c(c3)OCO4)o2)cc1	TDP1 cell CPT inconclusive, TDP1 cell noCPT inconclusive (no result: VP16 counter, RORg inh)
FC(F)(F)c1nnc(N2CCN(c3ccc(Cl)cc3)CC2)s1	VP16 counter inconclusive (no result: TDP1 inh)
CC(=O)NC1=C(C#N)C(c2ccccc2)c2c(ccc3ccccc23)O1 (centres undefined)	TDP1 cell CPT 8.2µM, TDP1 cell noCPT 7.3µM
CC(=O)Oc1ccc(/C=N/NC(=O)CCSc2ccccc2)cc1	TDP1 cell CPT inconclusive, RORg inh inconclusive, TDP1 cell noCPT 18.4µM
CC(C)[C@@H]1COC(c2cccc(C3=N[C@H](C(C)C)CO3)n2)=N1	TDP1 cell CPT inconclusive (no result: TDP1 inh)
COc1cccc2sc3ccc(C#Cc4ccc(N)cc4)cc3c(=O)c12	TDP1 cell CPT 16µM, TDP1 cell noCPT inconclusive (no result: TDP1 inh)
COC(=O)c1ccc(NC(=O)c2cccc(N3C(=O)C4C5C=CC(C6CC56)C4C3=O)c2)cc1 (centres undefined)	TDP1 cell CPT 8.2µM, RORg inh inconclusive, TDP1 cell noCPT 7.3µM
CCC(CC)C(=O)NCc1ccc(OC)cc1	none
Cc1cccc(N(C)S(=O)(=O)c2ccc(-c3cnc(C4CC4)o3)cc2)c1	TDP1 cell CPT 0.029µM, TDP1 cell noCPT 0.037µM
O=S(=O)(c1cccc2c(Cl)cccc12)N1CCCNCC1	TDP1 cell CPT 9.2µM, TDP1 cell noCPT 5.8µM
O=S(=O)(N/N=C/c1c(F)cccc1Cl)c1ccccc1	VP16 counter inconclusive, TDP1 cell CPT inconclusive, TDP1 cell noCPT inconclusive
NC(=O)CC(NC(=O)c1ccccc1)c1ccc(NCC2CC2)c([N+](=O)[O-])c1 (centres undefined)	TDP1 cell CPT 23µM, RORg inh inconclusive, TDP1 cell noCPT inconclusive
COC(=O)CN1C(=O)C(O)(CC(=O)c2ccc(Cl)cc2)c2ccccc21 (centres undefined)	TDP1 cell CPT inconclusive, TDP1 cell noCPT inconclusive
Cc1ccc2cc(CN(Cc3ccc(F)cc3)Cc3nnnn3C3CCCC3)c(=O)[nH]c2c1	TDP1 cell CPT 29.1µM, TDP1 cell noCPT inconclusive (no result: VP16 counter)
O=c1c2ccccc2sn1-c1cccc(Cl)c1	TDP1 cell CPT 1.8µM, TDP1 cell noCPT 2.3µM (no result: VP16 counter, RORg inh, TDP1 inh)
COc1ccc2[nH]c(C)c(C(=O)CNc3nccs3)c2c1	TDP1 cell CPT 7.94µM, TDP1 cell noCPT 10µM (no result: VP16 counter, RORg inh, TDP1 inh)
CCn1cc(CNC(=O)c2cc(COc3ccc(F)cc3Cl)on2)cn1	TDP1 cell CPT 21µM, TDP1 cell noCPT 5.8µM
CNC1C(O)C(OC2C(N)CC(N)C(OC3OC(CN)=CCC3N)C2O)OCC1(C)O (centres undefined)	none (no result: TDP1 cell CPT, TDP1 inh, TDP1 cell noCPT)
Cc1ccc(NC(=O)CCn2nc(-c3ccccc3)c3ccccc3c2=O)c(C)c1	TDP1 cell CPT 20.6µM, TDP1 cell noCPT inconclusive (no result: VP16 counter, RORg inh)
Cn1c(=O)c(Nc2ccc(O)cc2)c2c3c(cccc31)C(=O)c1ccccc1-2	TDP1 cell CPT 3.66µM, TDP1 cell noCPT 2.59µM
COC(=O)c1ccc(/C=N/Nc2nc(-c3ccc(C)cc3)cs2)cc1	none
COc1cccc(C(C(=O)NC2CCCCC2)N(C(=O)c2ccco2)c2ccccc2OC)c1 (centres undefined)	TDP1 cell CPT inconclusive, TDP1 cell noCPT 11.6µM (no result: TDP1 inh)
